The source of these data is PubChem BioAssay (EPA / NIEHS).

As a reminder, the AC50 is the midpoint of the concentration-response curve, whichever way the signal moves.

Records with an inconclusive call do not appear. Activity calls are given as the source filed them. Rule for the calls: active = hit-call score of the fitted dose curve at least 0.9, where 1 is the maximum; inconclusive = response in the unintended direction; inactive = score below 0.9.

For assay [1], the target named is Cellular tumor antigen p53 (Homo sapiens) (UniProt P04637). The assay can be described thus: TOX21_p53_BLA_p5_ratio: Tox21 HCT-116 p53 Agonism Beta-lactamase Assay, Ratio, Phase 5 (AID 2283599). In short, it runs like this: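 Beta-lactamase reporter ratio (blue 460 nm over green 530 nm, 405 nm excitation) after 2 h CCF4-AM loading, in HCT-116 cells exposed 16 h at 37 C to compounds pinned at 217-fold dilution. Increases relative to DMSO baseline scored.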

A short description of assay [2]: TOX21_p53_BLA_p5_viability: Viability Assessment in the Tox21 HCT-116 p53 Agonism Beta-lactamase Assay, Phase 5 (AID 2283600). In short, it runs like this:
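4000 cells/well; 5 h pre-incubation; DMSO compounds pin-transferred, 217-fold dilution; 16 h, 37C/5% CO2; CCF4-AM 2 h RT; CellTiter-Glo 30 min RT; luminescence.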

Assay [3] concerns the target Cellular tumor antigen p53 (Homo sapiens) (UniProt P04637). The assay can be described thus: TOX21_p53_BLA_p4_ratio: Tox21 HCT-116 p53 Agonism Beta-lactamase Assay, Ratio, Phase 4 (AID 2283601). In short, it runs like this:
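Signal is the blue/green (460nm/530nm) ratio of cleaved versus uncleaved CCF4-AM substrate, read after 2 h substrate loading. Cells were HCT116 carrying the p53-responsive beta-lactamase reporter, dosed 16 h at 37C, 5% CO2; CellTiter-Glo measured in parallel.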

Assay [4] can be described thus: Tanguay_ZF_120hpf_MORT_legacy: (Legacy) Oregon State University Tanguay Lab 120 Hour Post-fertilization zebrafish Assay for Mortality (AID 2283633).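 For AC50: fitted as increase in binary mortality versus DMSO negative control.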 In short, it runs like this:
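5D WT zebrafish, chorion removed 4 hpf; 1 embryo/well from 6 hpf; static exposure to 120 hpf, 28C, dark, sealed. Final DMSO 0.64%. Readout: binary mortality, brightfield, 24 + 120 hpf; DMSO as negative control.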

The nature of assay [5]: Tanguay_ZF_120hpf_YSE_legacy: (Legacy) Oregon State University Tanguay Lab 120 Hour Post-fertilization zebrafish Assay for Yolk Sac Edema (AID 2283634). In short, it runs like this:
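Dechorionate (pronase, 4 hpf) → place one 6 hpf embryo per well → static compound exposure, sealed and foil-covered, 28C, to 120 hpf → record yolk sac edema as present or absent. Final DMSO 0.64%.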

A short description of assay [6]: Tanguay_ZF_120hpf_AXIS_legacy: (Legacy) Oregon State University Tanguay Lab 120 Hour Post-fertilization zebrafish Assay for Body Axis Malformation (AID 2283635). The essentials:
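Chorion is removed with pronase at 4 hpf, then single 6 hpf embryos are dosed (final DMSO 0.64%) and held statically at 28C in sealed, foil-covered plates. At 120 hpf body axis malformation is recorded as present or absent.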

Assay [7] is described as follows: Tanguay_ZF_120hpf_EYE_legacy: (Legacy) Oregon State University Tanguay Lab 120 Hour Post-fertilization zebrafish Assay for Eye Malformation (AID 2283636). The essentials:
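Read-out is binary presence or absence of eye malformation, scored by brightfield microscopy at 120 hpf. Single larvae were exposed from 6 hpf in embryo medium containing 0.64% DMSO, with DMSO as baseline.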

A short description of assay [8]: Tanguay_ZF_120hpf_SNOU_legacy: (Legacy) Oregon State University Tanguay Lab 120 Hour Post-fertilization zebrafish Assay for Snout Malformation (AID 2283637). The essentials: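 Snout malformation read as a yes/no call on brightfield images of 120 hpf larvae (Tropical 5D strain). Static exposure began at 6 hpf on dechorionated embryos in 0.64% DMSO, with gain of signal analysed versus DMSO controls.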

Assay [9] in a line: Tanguay_ZF_120hpf_OTIC_legacy: (Legacy) Oregon State University Tanguay Lab 120 Hour Post-fertilization zebrafish Assay for Otic Vesicle Malformation (AID 2283639). In short, it runs like this:
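Tropical 5D wild-type zebrafish embryos statically exposed in 0.64% DMSO at 28C until 120 hpf; 5uM trimethyltin chloride as positive control. Otic vesicle malformation scored present/absent by brightfield; dead embryos not scored; gain fitted versus DMSO.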

A short description of assay [10]: Tanguay_ZF_120hpf_PE_legacy: (Legacy) Oregon State University Tanguay Lab 120 Hour Post-fertilization zebrafish Assay for Pericardial Edema (AID 2283640). In short, it runs like this:
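Embryos from wild-type 5D adults were staged, then dosed in 0.64% DMSO. They were kept sealed in the dark at 28C until 120 hpf. Pericardial edema was then recorded as present or absent.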

Assay [11] in a line: Tanguay_ZF_120hpf_BRAI_legacy: (Legacy) Oregon State University Tanguay Lab 120 Hour Post-fertilization zebrafish Assay for Brain Malformation (AID 2283641). In short, it runs like this: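 Wild-type 5D larvae, static waterborne exposure to 120 hpf, 28C, 0.64% v/v DMSO. Brightfield scoring of brain defects, binary; dead embryos excluded. Positive ctrl 5uM trimethyltin chloride.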

The nature of assay [12]: Tanguay_ZF_120hpf_SOMI_legacy: (Legacy) Oregon State University Tanguay Lab 120 Hour Post-fertilization zebrafish Assay for Somite Malformation (AID 2283647). The essentials:
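Read-out: presence or absence of somite malformation in 120 hpf larvae, gain-of-signal relative to DMSO baseline. Embryos lacked chorion (pronase, 4 hpf) and were exposed statically from 6 hpf at 28C; dead larvae not scored.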

The nature of assay [13]: Tanguay_ZF_120hpf_PFIN_legacy: (Legacy) Oregon State University Tanguay Lab 120 Hour Post-fertilization zebrafish Assay for Pectoral Fin Malformation (AID 2283648).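 Note: each larva judged yes or no for fin defect by brightfield with dead larvae skipped.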 In short, it runs like this:
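5D WT zebrafish; pronase dechorionation 4 hpf; 1 embryo/well at 6 hpf; static exposure to 120 hpf, 28C, sealed, foil-covered; final DMSO 0.64% v/v; 5 uM trimethyltin chloride positive control; fin defect scored yes/no.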

Assay [14] in a line: Tanguay_ZF_120hpf_PIG_legacy: (Legacy) Oregon State University Tanguay Lab 120 Hour Post-fertilization zebrafish Assay for Pigmentation Malformation (AID 2283650). In short, it runs like this:
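Pronase dechorionation at 4 hpf; embryos plated at 6 hpf, one per well; static exposure, sealed and foil-covered, 28C, to 120 hpf; pigmentation read by brightfield, binary; DMSO 0.64% baseline, 5uM trimethyltin chloride positive control.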

A short description of assay [15]: Tanguay_ZF_120hpf_CIRC_legacy: (Legacy) Oregon State University Tanguay Lab 120 Hour Post-fertilization zebrafish Assay for Circulatory Malformation (AID 2283651). The essentials: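 Dechorionated wild-type 5D zebrafish embryos, one per well, statically exposed from 6 to 120 hpf at 28C with 0.64% DMSO; circulatory malformation scored present/absent by brightfield microscopy at 120 hpf, dead embryos excluded.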

Assay [16] can be described thus: Tanguay_ZF_120hpf_CFIN_legacy: (Legacy) Oregon State University Tanguay Lab 120 Hour Post-fertilization zebrafish Assay for Caudal Fin Malformation (AID 2283649). The essentials:
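Binary presence or absence of caudal fin malformation at 120 hpf, read by brightfield microscopy, with DMSO as baseline. Larvae came from 5D wild-type embryos exposed statically from 6 hpf at 28C after pronase dechorionation.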

The nature of assay [17]: Tanguay_ZF_120hpf_JAW_legacy: (Legacy) Oregon State University Tanguay Lab 120 Hour Post-fertilization zebrafish Assay for Jaw Malformation (AID 2283638). The essentials: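 Steps: dechorionate 4 hpf embryos (pronase); plate 1/well at 6 hpf; add test chemical, 0.64% DMSO final; seal, cover, hold at 28C statically to 120 hpf; score jaw defect presence/absence microscopically. Dead embryos not scored.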

Cellular tumor antigen p53 (Homo sapiens), sequence (P04637 whole entry, looked up): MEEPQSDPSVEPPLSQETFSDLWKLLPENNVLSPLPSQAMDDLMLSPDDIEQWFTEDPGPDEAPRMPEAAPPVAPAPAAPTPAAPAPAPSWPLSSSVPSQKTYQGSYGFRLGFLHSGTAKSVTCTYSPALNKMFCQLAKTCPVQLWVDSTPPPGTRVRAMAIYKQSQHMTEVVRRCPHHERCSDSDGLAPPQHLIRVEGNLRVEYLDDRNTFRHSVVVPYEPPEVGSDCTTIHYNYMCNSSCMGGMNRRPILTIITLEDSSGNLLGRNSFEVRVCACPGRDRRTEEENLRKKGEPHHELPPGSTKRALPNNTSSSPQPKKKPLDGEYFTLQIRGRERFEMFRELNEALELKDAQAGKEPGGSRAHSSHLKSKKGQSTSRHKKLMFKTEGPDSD

As to `CC1(C)C(=O)NC(=O)N1CO`, the result in [1], in assay [2], in assay [3], in assay [4], in [5] and in assay [6] was inactive. Further, the outcome in assay [7], in assay [8], in assay [9], in [10], in assay [11] and in assay [12] was inactive. Further, the result in assay [13], in assay [14] and in assay [15] was inactive.

As for `CC(C)OC(=O)C(C)(C)Oc1ccc(C(=O)c2ccc(Cl)cc2)cc1`, the outcome in assay [4], in assay [7], in assay [9], in [10], in assay [16] and in [14] was inactive. The result in [15] was inactive.

`CC(C)COC(=O)CCCCC(=O)OCC(C)C`: the molecule was called inactive in assay [4], in assay [5], in assay [6], in [7], in assay [8] and in [9]. In addition, the molecule was called inactive in assay [11], in assay [12], in assay [16] and in assay [14].

As for `O=C1NC(=O)C(c2ccccc2)(c2ccccc2)N1`, the result in assay [4], in assay [5], in assay [6], in [7], in assay [8] and in [9] was inactive. The result in assay [10], in assay [12], in [13], in [16], in assay [14] and in [15] was inactive.

With `CCCC(=O)O`, the molecule was called inactive in [4], in [5], in assay [6], in assay [7], in [8] and in [10]. Further, the result in assay [11], in assay [12], in assay [13], in [16] and in assay [15] was inactive.

Consider `CC(C)c1cccc(C(C)C)c1`, for which the molecule was classed as inactive in [4], in [6], in assay [7], in assay [9], in assay [10] and in assay [16]. In addition, the outcome in assay [14] and in assay [15] was inactive.

Regarding `CC(N)=O`, the call in assay [4], in assay [5], in assay [6], in assay [7], in [8] and in assay [9] was inactive. In addition, the outcome in assay [10], in assay [11], in [12], in assay [13], in assay [14] and in assay [15] was inactive.

With `CC(=O)OC1CC(C)OC(C)O1` (stereo not given), the molecule was called inactive in assay [4], in assay [5], in [6], in [7], in assay [8] and in assay [17]. The outcome in assay [10], in [12], in assay [13], in assay [16], in assay [14] and in assay [15] was inactive.

For the molecule `CCCCOC(=O)CCCCC(=O)OCCCC`, the outcome in [4], in assay [5], in assay [8], in [9], in assay [10] and in [11] was inactive. Also, the result in assay [12], in [13], in [16] and in [14] was inactive.

`O=Cc1ccccc1C=O`: in assay [4], the AC50 is 4.42 µM (active). The molecule was called inactive in assay [5], in assay [6], in assay [7], in assay [8], in assay [9] and in assay [10]. Moreover, the result in assay [12], in assay [16], in assay [14] and in [15] was inactive.

As for `O=NO`, the outcome in [4], in [5], in assay [6], in [7], in assay [8] and in [10] was inactive. Besides, the molecule was called inactive in [12], in assay [16], in assay [14] and in [15].

Regarding `C/C=C/c1ccc(OC)cc1`, the outcome in [4], in assay [5], in assay [7], in assay [8], in assay [17] and in assay [9] was inactive. For the same molecule, the outcome in assay [10], in assay [11], in assay [12], in [13], in assay [16] and in assay [14] was inactive.
